Assay results from PubChem BioAssay (NCI).
About 83,000 compounds went through this panel and 20% of them were active in at least one assay; those are over-represented in the sample as a whole.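 Activity criterion: percent growth below 10, measured after cells in 96-well plates were exposed to a single compound concentration for 48 hours.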 Calls of active or inactive are those of the source.

Legend:
Assay in all cases: NCI-60 one-dose screen, 48 h (100 = growth as untreated, 0 = no growth, -100 = all killed)
Settings in all cases: 10 µM unless noted
[1] = tested on: DU-145 prostate
[2] = tested on: K-562 leukemia
[3] = tested on: MALME-3M melanoma
[4] = tested on: MDA-MB-231 breast
[5] = tested on: RXF 393 renal
[6] = tested on: SF-268 CNS
[7] = tested on: SF-295 CNS
[8] = tested on: SF-539 CNS
[9] = tested on: UACC-257 melanoma
[10] = tested on: M14 melanoma
[11] = tested on: HCT-15 colon
[12] = tested on: HT29 colon
[13] = tested on: SNB-75 CNS
[14] = tested on: SNB-19 CNS
[15] = tested on: U251 CNS
[16] = tested on: SK-MEL-5 melanoma
[17] = tested on: UACC-62 melanoma
[18] = tested on: LOX IMVI melanoma
[19] = tested on: SK-MEL-28 melanoma
[20] = tested on: PC-3 prostate

Measured: growth

O=C(O)c1cn(C2CC2)c2cc(N3CCN(Cc4cc(Cl)ccc4O)CC3)c(F)cc2c1=O
inactive: [1] 95.2% | [2] 46.5% | [3] 80.7% | [4] 71.3% | [5] 60.2% | [6] 75.8% | [7] 34.3% | [8] 74% | [9] 80.7% | [10] 59.2% | [11] 45.7% | [12] 44.9% | [13] 67.6% | [14] 60.2% | [15] 36.6% | [16] 58.8% | [17] 54.9% | [18] 57.1% | [19] 71.7%

C#CCOc1ccc(C2=NN(CC3CC3)C3N=C(Cl)c4ncn(CC5CC5)c4N23)cc1OCC#C (centres undefined)
inactive: [1] 69% | [2] 48.6% | [3] 83.5% | [4] 87.5% | [5] 51.2% | [6] 96.8% | [7] 88% | [8] 90% | [9] 98.8% | [11] 69.5% | [12] 84.3% | [13] 84.6% | [14] 98.7% | [15] 70.5% | [20] 63.7% | [16] 60.9% | [17] 59.7% | [18] 68.4%

C[C@@H](NC(=O)[C@@H](CC(=O)N1CCC(N2CCCCC2)CC1)N1C(=O)[C@@H](N2C(=O)OC[C@@H]2c2ccccc2)[C@H]1/C=C/c1cccc(Cl)c1)c1ccccc1
active: [2] -8.32% | [3] -33.7% | [10] -46.6% | [12] 1.92% | [16] -89% | [18] -43.2% | [19] -29.4%
inactive: [1] 88.1% | [4] 33.2% | [5] 60.5% | [6] 67.9% | [7] 82% | [8] 75.7% | [9] 57.2% | [11] 32.8% | [13] 70.8% | [14] 82.2% | [15] 55.2% | [17] 89.5%

Cc1cc(SC#N)ncn1
inactive: [1] 112% | [2] 95.1% | [3] 100% | [4] 93.3% | [5] 105% | [6] 111% | [7] 128% | [8] 103% | [9] 103% | [10] 108% | [11] 102% | [12] 108% | [13] 86.7% | [14] 103% | [15] 103% | [16] 100% | [17] 93.5% | [18] 93.7% | [19] 114%

C=C(C)[C@@H]1CC[C@]2(C(N)=O)CC[C@]3(C)[C@H](CC[C@@H]4[C@@]5(C)C/C(=C/c6cccnc6)[C@H](O)C(C)(C)[C@@H]5CC[C@]43C)[C@@H]12
active: [2] 5.36% [100 µM] | [3] 5.89% [100 µM] | [12] -20.5% [100 µM] | [16] -78.1% [100 µM] | [18] -35.9% [100 µM]
inactive: [1] 38.2% [100 µM] | [4] 28.9% [100 µM] | [5] 13.4% [100 µM] | [6] 45.6% [100 µM] | [7] 23.9% [100 µM] | [8] 25.1% [100 µM] | [9] 38% [100 µM] | [10] 33.8% [100 µM] | [11] 18.7% [100 µM] | [13] 47.1% [100 µM] | [14] 39% [100 µM] | [15] 24.6% [100 µM] | [17] 24.8% [100 µM] | [19] 26.5% [100 µM]

C#C[C@]1(O)CC[C@H]2[C@@H]3CC=C4c5nc(Nc6ccccc6[N+](=O)[O-])sc5CC[C@]4(C)[C@H]3CC[C@@]21C
inactive: [1] 55.3% | [3] 51.7% | [4] 52.4% | [6] 52.8% | [9] 73% | [11] 35.3% | [12] 55.7% | [13] 17.9% | [14] 76.6% | [15] 39.7% | [16] 60.6% | [17] 67.8% | [18] 73.1% | [19] 62.1%
active: [2] 8.86% | [5] -44% | [7] -46.1% | [8] -31.5% | [10] -23.1%

CC1(C)C(=O)/C(=C\c2ccco2)C[C@]2(C)[C@H]3CC=C4[C@@H]5C[C@](C)(C(=O)O)CC[C@]5(C)CC[C@@]4(C)[C@]3(C)CC[C@@H]12
active: [1] -33.5% [100 µM] | [2] 4.42% [100 µM] | [3] -70% [100 µM] | [4] -58.5% [100 µM] | [5] -85.6% [100 µM] | [6] -77.7% [100 µM] | [7] -48.8% [100 µM] | [8] -77.5% [100 µM] | [9] -49.3% [100 µM] | [10] -43.4% [100 µM] | [11] -86.4% [100 µM] | [12] -50.8% [100 µM] | [13] -82.5% [100 µM] | [14] -91.7% [100 µM] | [15] -80.8% [100 µM] | [16] -72.7% [100 µM] | [17] -83.7% [100 µM] | [18] -93.6% [100 µM] | [19] -75.1% [100 µM]

CCCOc1ccc(-c2nc(-c3ccc(N)cc3)cs2)cc1
inactive: [1] 133% | [2] 85.3% | [3] 116% | [4] 99% | [5] 99.5% | [6] 133% | [7] 89.3% | [8] 103% | [9] 111% | [10] 111% | [11] 89.9% | [12] 96.7% | [13] 98% | [14] 96.6% | [15] 107% | [16] 100% | [17] 97% | [18] 110% | [19] 132%

O=[N+]([O-])c1cccc(N=NNc2cccc([N+](=O)[O-])c2)c1
inactive: [1] 86.2% | [2] 103% | [3] 102% | [4] 78.8% | [5] 90.2% | [6] 93.5% | [7] 95.6% | [8] 97.6% | [9] 103% | [10] 102% | [11] 85.8% | [12] 92.6% | [13] 94.4% | [14] 92% | [15] 82.8% | [16] 87.3% | [17] 76.5% | [18] 89.1% | [19] 99.5%

O=C(Nc1cc(-c2cccnc2)nc(NCCCN2CCOCC2)n1)c1cc(Br)cc(C(F)(F)F)c1
inactive: [1] 82.6% | [4] 32.7% | [5] 52.8% | [6] 60.9% | [8] 66.5% | [13] 72.1% | [14] 69.6% | [15] 33.1% | [20] 57.7%
active: [2] 8.84% | [3] -7.83% | [7] -22.8% | [9] -27.1% | [11] 6.87% | [12] 8.99% | [16] 3.78% | [17] -6.13% | [18] -16.8% | [19] -49.8%

C=C(C)[C@@H]1CC[C@]2(C)[C@H](CC[C@@H]3[C@@H]([C@@](C)(O)CCC=C(C)C)CC[C@]32C)[C@@]1(C)CCC(=O)N1CCN(C)CC1
active: [1] -80% [100 µM] | [2] 1.77% [100 µM] | [3] -89.6% [100 µM] | [4] -95.8% [100 µM] | [5] -93.7% [100 µM] | [6] -79.4% [100 µM] | [7] -88.7% [100 µM] | [8] -94% [100 µM] | [9] -59.9% [100 µM] | [11] -92.8% [100 µM] | [12] -70.8% [100 µM] | [13] -92.5% [100 µM] | [14] -95.3% [100 µM] | [15] -78.6% [100 µM] | [20] -61.8% [100 µM] | [16] -99.1% [100 µM] | [17] -95.2% [100 µM] | [18] -100% [100 µM] | [19] -92.1% [100 µM]

C[C@]12CCc3c(ccc4cc(O)ccc34)[C@@H]1CC[C@H]2O
inactive: [1] 104% | [2] 94.9% | [3] 101% | [4] 88.3% | [5] 97.2% | [6] 91.4% | [7] 84.9% | [8] 91% | [9] 102% | [11] 93.4% | [12] 104% | [13] 89.2% | [14] 87.2% | [15] 101% | [20] 88.8% | [16] 101% | [17] 61.4% | [18] 96.4% | [19] 99.3%

CCCCOC(=O)c1c(C)[nH]c(/C=C2\N=C(c3ccc[nH]3)C=C2OC)c1C
active: [2] 9.48% | [3] -56.5% | [4] -49.7% | [5] -12.6% | [7] -61.9% | [8] -36.2% | [9] -12% | [11] -1.74% | [12] 1.64% | [13] -20% | [15] 1.25% | [16] -98% | [17] -28% | [18] -65.8% | [19] -14%
inactive: [1] 18.5% | [6] 19.9% | [14] 26.6% | [20] 13.9%

CC[C@@H]1NC(=O)[C@@H]2CCCCN2C(=O)[C@@H]2CCCN2C(=O)[C@@H](NC(=O)[C@H](Cc2cc(F)cc(F)c2)NC(=O)Nc2ccc(C3CC3)cc2F)[C@H](C)OC(=O)[C@@H]2C[C@@H](C)CN2C1=O
active: [4] -31.2% | [5] -4.47% | [7] -10.1% | [11] 4.6% | [12] 4.98% | [16] -45% | [17] 7.28%
inactive: [1] 20% | [2] 10.4% | [3] 16.9% | [6] 22% | [8] 24.1% | [9] 10.7% | [13] 10.4% | [14] 15.7% | [15] 24.5% | [20] 12.5% | [18] 16.4% | [19] 13.5%

Cc1cccc(/C=C2\N=C(c3ccccc3)N(c3ccc(S(N)(=O)=O)cc3)C2=O)c1
inactive: [1] 97% | [2] 90.9% | [3] 82.7% | [4] 96.7% | [5] 102% | [6] 91.4% | [7] 86.5% | [8] 72.2% | [9] 94.4% | [11] 91.8% | [12] 86.1% | [13] 49.9% | [14] 80.1% | [15] 95.1% | [20] 92.9% | [16] 88.5% | [17] 92.8% | [18] 99% | [19] 101%
